In PubChem BioAssay (NCI):
Compounds without any hit were thinned out: in the full panel of roughly 83,000, 20% have a hit.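 Assay: single dose, 48 h. Readout: percent growth (0 = no net growth; negative = cell death). Active: <10.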 Activity calls are given as the source filed them.

How the values were obtained:
Assay in all cases: NCI-60 one-dose screen, 48 h (100 = growth as untreated, 0 = no growth, -100 = all killed)
Conditions in all cases: 10 µM unless noted
HCT-15 colon = system: HCT-15 colon
HT29 colon = system: HT29 colon
SNB-75 CNS = system: SNB-75 CNS
SNB-19 CNS = system: SNB-19 CNS
U251 CNS = system: U251 CNS
PC-3 prostate = system: PC-3 prostate
SK-MEL-5 melanoma = system: SK-MEL-5 melanoma
UACC-62 melanoma = system: UACC-62 melanoma
LOX IMVI melanoma = system: LOX IMVI melanoma
SK-MEL-28 melanoma = system: SK-MEL-28 melanoma
SK-MEL-2 melanoma = system: SK-MEL-2 melanoma
EKVX NSCLC = system: EKVX NSCLC
SN12C renal = system: SN12C renal
UO-31 renal = system: UO-31 renal
TK-10 renal = system: TK-10 renal
ACHN renal = system: ACHN renal
CAKI-1 renal = system: CAKI-1 renal
A498 renal = system: A498 renal
CCRF-CEM leukemia = system: CCRF-CEM leukemia
MOLT-4 leukemia = system: MOLT-4 leukemia

Measured: growth

COc1ccc(C2=C(Nc3ccc(C(=O)Nc4ccccc4)cc3)C(=O)N(C)C2=O)cc1
inactive: HCT-15 colon 89.1% | HT29 colon 84% | SNB-75 CNS 88.9% | SNB-19 CNS 95.3% | U251 CNS 95.4% | PC-3 prostate 80.7% | SK-MEL-5 melanoma 96.2% | UACC-62 melanoma 92.3% | LOX IMVI melanoma 84.6% | SK-MEL-28 melanoma 111% | SK-MEL-2 melanoma 85.1% | EKVX NSCLC 96.8% | SN12C renal 99.2% | UO-31 renal 71.8% | TK-10 renal 95.4% | ACHN renal 89.9% | CAKI-1 renal 80.9% | A498 renal 116% | CCRF-CEM leukemia 85.4% | MOLT-4 leukemia 76.7%

CC(C)Cn1cnc2c(=O)[nH]c(N)nc21
inactive: HCT-15 colon 106% | HT29 colon 79.2% | SNB-75 CNS 84.4% | SNB-19 CNS 100% | U251 CNS 94.8% | PC-3 prostate 92.8% | SK-MEL-5 melanoma 98.9% | UACC-62 melanoma 103% | LOX IMVI melanoma 97.8% | SK-MEL-28 melanoma 115% | SK-MEL-2 melanoma 87.9% | EKVX NSCLC 101% | SN12C renal 98.9% | UO-31 renal 94.4% | TK-10 renal 88.6% | ACHN renal 106% | CAKI-1 renal 95.4% | A498 renal 94.1% | CCRF-CEM leukemia 107% | MOLT-4 leukemia 92.4%

Cc1cc(C(=O)O)c(C)n1-c1cccc(C(=O)O)c1
inactive: HT29 colon 28.4% | SNB-75 CNS 121% | SNB-19 CNS 87% | U251 CNS 64.2% | PC-3 prostate 98.4% | SK-MEL-5 melanoma 95.8% | UACC-62 melanoma 85.1% | LOX IMVI melanoma 65% | SK-MEL-28 melanoma 102% | SK-MEL-2 melanoma 18.8% | EKVX NSCLC 98.5% | SN12C renal 83.7% | UO-31 renal 85.5% | TK-10 renal 95.8% | CAKI-1 renal 13.8% | A498 renal 93% | CCRF-CEM leukemia 108% | MOLT-4 leukemia 62.9%
active: HCT-15 colon 9.52% | ACHN renal -8.94%

CCN(CC)Cc1cc(C=C2C(=O)NC(=S)NC2=O)cc(OC)c1O
inactive: HCT-15 colon 105% | HT29 colon 108% | SNB-75 CNS 99.1% | SNB-19 CNS 98.6% | U251 CNS 98.6% | PC-3 prostate 102% | SK-MEL-5 melanoma 106% | UACC-62 melanoma 96.5% | LOX IMVI melanoma 105% | SK-MEL-28 melanoma 107% | SK-MEL-2 melanoma 119% | EKVX NSCLC 106% | SN12C renal 100% | UO-31 renal 90.1% | TK-10 renal 110% | ACHN renal 107% | CAKI-1 renal 99.3% | A498 renal 98.8% | CCRF-CEM leukemia 104% | MOLT-4 leukemia 108%

COc1cc(/C=C/C(=O)c2ccc(F)cc2)ccc1OCCCCOc1ccc(/C=C/C(=O)c2c(C)nc3ccccc3c2C)cc1OC
inactive: HCT-15 colon 96.5% | HT29 colon 100% | SNB-75 CNS 97.1% | SNB-19 CNS 110% | U251 CNS 83.3% | PC-3 prostate 93.2% | SK-MEL-5 melanoma 62.4% | UACC-62 melanoma 73.1% | LOX IMVI melanoma 90.2% | SK-MEL-28 melanoma 122% | SK-MEL-2 melanoma 50.5% | EKVX NSCLC 133% | SN12C renal 115% | UO-31 renal 86.8% | TK-10 renal 114% | ACHN renal 95.8% | CAKI-1 renal 80.6% | A498 renal 113% | CCRF-CEM leukemia 80.5% | MOLT-4 leukemia 67%

NC(=O)c1cccc(-n2ccc3cc(NC(=O)c4ccc(N5CCOCC5)c(C(F)(F)F)c4)ccc32)n1
inactive: HCT-15 colon 33.8% | HT29 colon 14.3% | SNB-75 CNS 52.8% | SNB-19 CNS 70.7% | U251 CNS 44.1% | PC-3 prostate 34.5% | SK-MEL-5 melanoma 49.7% | UACC-62 melanoma 50.9% | LOX IMVI melanoma 64.4% | SK-MEL-28 melanoma 64.7% | SK-MEL-2 melanoma 71% | EKVX NSCLC 47.8% | SN12C renal 73.5% | UO-31 renal 36.5% | TK-10 renal 86.9% | ACHN renal 46.6% | CAKI-1 renal 39.7% | A498 renal 15.7% | CCRF-CEM leukemia 34.4% | MOLT-4 leukemia 52.5%

COC(=O)/C=C1/SC(=Nc2cccc(OC)c2)N(CCc2c[nH]c3ccc(O)cc23)C1=O
active: CCRF-CEM leukemia 4.98% | MOLT-4 leukemia -1.26%
inactive: HCT-15 colon 26.4% | HT29 colon 92% | SNB-75 CNS 71% | SNB-19 CNS 54.3% | U251 CNS 45.4% | PC-3 prostate 46% | SK-MEL-5 melanoma 63.6% | UACC-62 melanoma 53.4% | LOX IMVI melanoma 23.5% | SK-MEL-28 melanoma 70.9% | SK-MEL-2 melanoma 57.6% | EKVX NSCLC 66.9% | SN12C renal 62.3% | UO-31 renal 55.7% | TK-10 renal 117% | ACHN renal 71.8% | CAKI-1 renal 82.2% | A498 renal 64.9%

C=CCOC(=O)Nc1cccn([C@H](Cc2ccccc2)C(=O)NCCC(C)C)c1=O
inactive: HCT-15 colon 111% | HT29 colon 99.7% | SNB-75 CNS 91.1% | SNB-19 CNS 85.9% | U251 CNS 101% | PC-3 prostate 92.3% | SK-MEL-5 melanoma 102% | UACC-62 melanoma 97.1% | LOX IMVI melanoma 90.8% | SK-MEL-28 melanoma 97.6% | SK-MEL-2 melanoma 115% | EKVX NSCLC 104% | SN12C renal 98.7% | UO-31 renal 88.7% | TK-10 renal 111% | ACHN renal 103% | CAKI-1 renal 89.8% | A498 renal 114% | CCRF-CEM leukemia 77.1% | MOLT-4 leukemia 93.6%

CCCCC1=C(P(=O)(O)O)N[C@H](C(=O)O)CS1
inactive: HCT-15 colon 87.9% | HT29 colon 95.3% | SNB-75 CNS 104% | SNB-19 CNS 89% | U251 CNS 94.2% | PC-3 prostate 90% | SK-MEL-5 melanoma 98.8% | UACC-62 melanoma 85.1% | LOX IMVI melanoma 92.4% | SK-MEL-28 melanoma 89.7% | SK-MEL-2 melanoma 103% | EKVX NSCLC 90.5% | SN12C renal 88.2% | UO-31 renal 73.5% | TK-10 renal 94.8% | ACHN renal 97.9% | CAKI-1 renal 94.1% | A498 renal 100% | CCRF-CEM leukemia 96.8% | MOLT-4 leukemia 102%

COCCOc1cc2ncnc(N3CCN(c4cc(S(C)(=O)=O)c(C)cc4Cl)CC3)c2cc1OCCOC
inactive: HCT-15 colon 95.7% | HT29 colon 94.4% | SNB-75 CNS 98.8% | SNB-19 CNS 96.8% | U251 CNS 85.3% | PC-3 prostate 81.5% | SK-MEL-5 melanoma 77% | UACC-62 melanoma 94.2% | LOX IMVI melanoma 93.5% | SK-MEL-28 melanoma 107% | SK-MEL-2 melanoma 95.3% | EKVX NSCLC 90.4% | SN12C renal 87.2% | UO-31 renal 61.8% | TK-10 renal 104% | ACHN renal 100% | CAKI-1 renal 101% | A498 renal 88.2% | CCRF-CEM leukemia 89.5% | MOLT-4 leukemia 79.4%

C#CCNC(=O)[C@H](CC)[C@H]1CC[C@H](C)[C@H]([C@@H](C)[C@H](O)[C@H](C)C(=O)[C@H](CC)C2O[C@]3(C=CC(=O)[C@]4(CC[C@@](C)([C@H]5CC[C@](O)(CC)[C@H](C)O5)O4)O3)[C@H](C)C[C@@H]2C)O1 (stereo not given in full)
active: SNB-75 CNS -19.5% | SK-MEL-5 melanoma 7.94%
inactive: HCT-15 colon 28.8% | HT29 colon 29.3% | SNB-19 CNS 42.1% | U251 CNS 52.2% | PC-3 prostate 21% | UACC-62 melanoma 41.3% | LOX IMVI melanoma 32.3% | SK-MEL-28 melanoma 58.6% | SK-MEL-2 melanoma 45% | EKVX NSCLC 51.3% | SN12C renal 48.7% | UO-31 renal 47.9% | TK-10 renal 87.1% | ACHN renal 45% | CAKI-1 renal 17.4% | A498 renal 38.5% | CCRF-CEM leukemia 27.3% | MOLT-4 leukemia 32.4%

COc1ccc(-c2noc(C(=O)O)c2-c2cc(OC)c(OC)c(OC)c2)cc1
active: HT29 colon 4.82% | SNB-75 CNS -3.43% | CCRF-CEM leukemia 7.85%
inactive: HCT-15 colon 30.4% | SNB-19 CNS 31.6% | U251 CNS 24.6% | PC-3 prostate 26.3% | SK-MEL-5 melanoma 13% | UACC-62 melanoma 24.2% | LOX IMVI melanoma 35.2% | SK-MEL-28 melanoma 65.3% | SK-MEL-2 melanoma 13.8% | EKVX NSCLC 44.1% | SN12C renal 38.4% | UO-31 renal 38.8% | TK-10 renal 46.4% | ACHN renal 34.7% | CAKI-1 renal 22.6% | A498 renal 31.6% | MOLT-4 leukemia 25.7%

COCCn1cc(-c2csc(-c3cn(C)c4ccc(Br)cc34)n2)c2cccnc21
inactive: HCT-15 colon 12.1% | HT29 colon 26% | SNB-75 CNS 75.6% | SNB-19 CNS 78.5% | U251 CNS 51.4% | PC-3 prostate 38.1% | SK-MEL-5 melanoma 71% | UACC-62 melanoma 70.5% | SK-MEL-28 melanoma 74.9% | SK-MEL-2 melanoma 65.6% | EKVX NSCLC 58.4% | SN12C renal 69.1% | UO-31 renal 61.9% | TK-10 renal 61.5% | ACHN renal 57.1% | CAKI-1 renal 65% | A498 renal 45.6% | CCRF-CEM leukemia 67.4% | MOLT-4 leukemia 63.4%
active: LOX IMVI melanoma -55.1%

O=S(=O)(Nc1cc(F)cc(Cl)c1)c1ccc(-c2cnc(C3CC3)o2)cc1
inactive: HCT-15 colon 25.4% | SNB-19 CNS 30.4% | U251 CNS 33.6% | PC-3 prostate 32% | SK-MEL-5 melanoma 19.9% | UACC-62 melanoma 35.1% | LOX IMVI melanoma 39.3% | SK-MEL-28 melanoma 71.3% | SK-MEL-2 melanoma 52.8% | EKVX NSCLC 38% | SN12C renal 45.8% | UO-31 renal 39.3% | TK-10 renal 47.7% | ACHN renal 34.4% | CAKI-1 renal 31.3% | CCRF-CEM leukemia 23.6% | MOLT-4 leukemia 31.9%
active: HT29 colon 4.89% | SNB-75 CNS -22.1% | A498 renal -6.52%
